# High-throughput results as filed in PubChem BioAssay.
# Compounds with a hit are over-represented: about 5.7% of the library has one in this group of screens.
# HP1b chromo inh: HTS for Inhibitors of HP1-beta Chromodomain Interactions with Methylated Histone Tails; Chromobox protein homolog 1 (Homo sapiens), P83916; AlphaScreen HP1-beta / biotin-H3K9me3 peptide binding; Potency, µM (doses to about 114 µM), most hits filed as inhibitors; 390,000 tested, 0.56% active; AID 540317, 2011; also: nearly all actives have a fitted effect of over 70% in size
#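 Compound inhibition of the preformed complex between 50 nM HP1-beta and 50 nM biotinylated H3K9me3 peptide was read by AlphaScreen. Buffer was PBS pH 7.4 with 0.01% Tween-20. Incubations ran 30 min at room temperature, with 10 ug/mL donor/acceptor beads.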
# PI5P4K alpha inh: qHTS for Inhibitors of phosphatidylinositol 5-phosphate 4-kinase (PI5P4K); PI5P4Kalpha enzyme, ADP-Glo luminescence, 60 min; active compounds read low; Phosphatidylinositol 5-phosphate 4-kinase type-2 alpha (Homo sapiens), P48426; 330,000 tested, 1.2% active; max response, %; active = max response of -50% or lower; inconclusive = between -30% and -50%; inactive = -30% or higher; also: value at the top dose of about 77 µM
# Target sequence (P48426 whole entry, looked up): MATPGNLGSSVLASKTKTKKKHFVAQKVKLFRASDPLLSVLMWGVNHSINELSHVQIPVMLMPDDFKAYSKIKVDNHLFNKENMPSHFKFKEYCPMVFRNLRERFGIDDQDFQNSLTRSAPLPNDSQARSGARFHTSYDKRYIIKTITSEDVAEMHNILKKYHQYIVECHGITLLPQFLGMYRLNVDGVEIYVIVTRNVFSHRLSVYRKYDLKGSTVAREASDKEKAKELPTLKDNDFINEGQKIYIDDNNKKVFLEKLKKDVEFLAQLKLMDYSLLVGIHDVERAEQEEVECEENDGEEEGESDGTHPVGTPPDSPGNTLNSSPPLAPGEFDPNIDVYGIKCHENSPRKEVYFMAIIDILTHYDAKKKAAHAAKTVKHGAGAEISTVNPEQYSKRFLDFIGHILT
#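 Human PI5P4Kalpha with substrate in 0.038 M HEPES pH 7.4, 0.28 mM EGTA, 0.1% CHAPS, 5% DMSO; reaction started with 5 microM ATP (final), 60 min at room temperature. ADP formed read by ADP-Glo luminescence.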
# KDM4E inh: qHTS Assay for Inhibitors of Human Jumonji Domain Containing 2E (JMJD2E); 230,000 tested, 1.6% active; JMJD2E catalytic domain, FDH-coupled NADH fluorescence (FDH is formaldehyde dehydrogenase); Potency, µM (series often up to 57.1 µM), most hits filed as inhibitors; Lysine-specific demethylase 4E (Homo sapiens), B2RXH2; AID 2147, 2009; active = well fitted inhibition curve with a large enough effect, not every such curve was filed as active; inconclusive = small, poorly fitted or top-dose-only effect, or another doubt; inactive = no such curve, though single readings can be large or run the other way; also: nearly all actives have a fitted effect of over 50% in size
# BAZ2B block: qHTS Assay for Inhibitors of BAZ2B; Bromodomain adjacent to zinc finger domain protein 2B (Homo sapiens), Q9UIF8; AlphaScreen BAZ2B-H3K14Ac peptide displacement; Potency, µM (series often up to 114 µM), most hits filed as inhibitors; 360,000 tested, 4.4% active; AID 504333, 2011; also: nearly all actives have a fitted effect of over 60% in size
#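 AlphaScreen luminescence quantifies BAZ2B engagement of H3K14Ac peptide; the protein and biotinylated peptide are both at 50 nM final, buffer PBS pH 7.4 with 0.01% Tween-20, all steps at room temperature.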
# L3MBTL1 block: qHTS Assay for the Inhibitors of L3MBTL1; 230,000 tested, 0.66% active; Potency, µM (series often up to 57.1 µM), hits mostly inhibitors; AID 485360, 2010; AlphaScreen L3MBTL1–H3K9me1 peptide binding; Lethal(3)malignant brain tumor-like protein 1 (Homo sapiens), Q9Y468; also: nearly all actives have a fitted effect of over 60% in size
#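 AlphaScreen proximity signal between nickel-chelate acceptor and streptavidin donor beads (final 10 ug/mL) reports binding of 50 nM L3MBTL1 to 75 nM biotin-H3 K9me1 peptide; complex incubated with compounds 30 min at room temperature; cefsulodin titration as control.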
# JMJD2A Tudor inh: qHTS Assay for Inhibitors of JMJD2A-Tudor Domain | AlphaScreen JMJD2A-Tudor / H3K4me3 peptide binding | 390,000 tested, 4.4% active | Potency, µM (highest dose often 114 µM), most hits filed as inhibitors; also: nearly all actives have a fitted effect of over 50% in size
# Hits are given with their value; – = inactive; ? = inconclusive; · = no result given; ! = a repeat was not active. Unless noted, calls follow the shape of the dose curve; as a rule, active = well fitted inhibition curve with a large enough effect; inconclusive = small, poorly fitted or top-dose-only effect; inactive = no such curve, though single readings can be large or run the other way.
SMILES,HP1b chromo inh,PI5P4K alpha inh,KDM4E inh,BAZ2B block,L3MBTL1 block,JMJD2A Tudor inh
O=C1C(=C2CCCCC2)SC(=S)N1Cc1ccco1,–,–,–,?,?,56µM
CCc1cccc(C)c1Nc1c(-c2ccc(N3CCOCC3)cc2)nc2ncccn12,?,·,·,28µM,·,40µM
Cc1ccc(NC(=O)Cn2nnc(C(=O)NCc3ccc4c(c3)OCO4)c2N)cc1,–,–,·,–,·,–
CCC(=O)Nc1cccc(-c2nnc(SCC(=O)c3ccccc3)n2C)c1,?,–,–,·,–,40µM
Cc1ccc(-n2c(-c3ccccc3)c[nH]c2=S)cc1,–,–,–,–,·,11µM
N#C/C(=C\c1ccncc1)C(N)=O,–,–,?,–,–,–
COc1ccc(/C=C/C2=CCN(Cc3ccc(OC)cc3)CC2)cc1,–,–,28µM,?,·,–
COc1cccc(CNS(=O)(=O)c2c(C(=O)N3CCCCCC3)c(C)n(C)c2C)c1,–,–,·,–,·,22µM
CCOc1ccc(NC(=O)c2oc3ccccc3c2NC(=O)C(C)Oc2ccccc2)cc1 (stereo unspecified),–,·,·,–,·,–
COc1ccc(Cn2c(C(=O)O)c(CNCCc3cc(OC)ccc3OC)c3ccc(C)cc32)cc1,–,·,·,50µM,·,?
COc1cccc(NC(=O)c2oc3ccccc3c2NC(=O)C23CC4CC(CC(C4)C2)C3)c1,–,·,·,?,·,–
O=S(=O)(c1ccc2c(c1)OCCO2)N1CCN(S(=O)(=O)c2ccccc2Cl)CC1,·,·,·,·,·,–
CC(CN1c2ccccc2Sc2ccccc21)N(C)C (stereo unspecified),–,–,–,44.7µM,–,?
CC1=C(c2ccc(Cl)cc2)S(=O)(=O)N=C1N1CCN(c2cccc(C(F)(F)F)c2)CC1,–,·,·,–,·,–
CCOC(=O)c1[nH]c(C)c(C(=O)OCC)c1C,–,–,–,–,·,–
COc1cc(OC)cc(C(=O)NCc2n[nH]c(=S)n2-c2ccccc2OC)c1,–,·,–,–,–,10µM
O=C1CN2NC(=S)N(c3ccccc3)C2=CN1c1ccc(Cl)cc1,–,–,–,–,–,–
COCCn1c(-c2ccccc2)cnc1SCC(=O)Nc1cccc2ccccc12,?,–,–,45µM,–,50µM
COc1cc(F)c(S(=O)(=O)N2CCCN(S(=O)(=O)c3ccc4c(c3)OCCO4)CC2)c(F)c1,·,·,·,·,·,–
Cc1c(/C=N/NC(=O)c2cc(Br)ccc2O)c(=O)n(C)c(=O)n1C,–,–,·,–,·,–
O=C(Nc1ncc2c(n1)-c1ccccc1CC2)c1ccc(Cl)cc1,–,·,?,–,–,?
Cc1nnc(NC2CCCCC2)[nH]c1=O,–,–,–,–,–,–
COc1ccc(NC(=O)CN(C)C(=O)c2ccc3c(c2)CC(c2ccccc2)OC3=O)cc1 (stereo unspecified),·,–,·,·,·,·
Fc1ccc(C2=Nc3cccc4cccc(c34)N2)cc1,–,–,–,–,–,–
O=S(=O)(c1ccccc1)N1CCN(c2nccc(-c3cccs3)n2)CC1,·,·,·,·,·,–
SMILES,HP1b chromo inh,PI5P4K alpha inh,KDM4E inh,BAZ2B block,L3MBTL1 block,JMJD2A Tudor inh
O=C(NN=Cc1ccc(O)c(O)c1)c1ccccc1,·,–,·,·,·,·
O=C(NCCc1nc2ccccc2n1CCOc1ccc(Cl)cc1)C1CCCCC1,–,·,·,–,·,–
COc1ccc(NC(=O)C(=O)NCC(c2cccnc2)N2CCc3ccccc3C2)cc1 (stereo unspecified),?,·,·,10µM,·,39.8µM
Cc1ccc(NC(=O)C(C)OC(=O)/C=C/c2ccccc2)cc1 (stereo unspecified),–,–,·,–,·,–
Cc1cccc(-n2ncc3c(NNC(=O)c4ccccc4Cl)ncnc32)c1,–,·,·,–,·,–
COc1ccc(-c2cc(C(=O)Oc3cccc(C)c3C)c3ccccc3n2)cc1,–,·,·,–,·,–
CCCCC1=CC2=CC(=O)C(C)(OC(=O)CC)C(=O)C2=CN1C1CCCCC1 (stereo unspecified),–,–,28.2µM!,–,·,–
